Measured values published in PubChem BioAssay AID720514 (Broad Institute, 2013).
Among all 2,100 compounds or so, about 300 (14%) were called active. About 2% were inconclusive and are not listed.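 Rule for the calls: active = every replicate test run called active, with the signal falling and half-maximal concentration within twice the top valid dose; inconclusive = the replicate test runs disagree in their calls; inactive = every test run inactive, including effects in the opposite direction.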 Not all results are given here. Potency and affinity values are given separately.

assay: inhibitors of PGC1a acetylation in cells, dose response, cell-based, cherry-picked samples (AID 720514); settings: U2OS PGC1a acetylation, AlphaLISA, overnight; series mostly up to 19.5 µM; activity change, negative = inhibition: at the top concentration;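 note: 0% = neutral control wells and -100% = positive control wells; actives lower the acetylation signal so they count as inhibitors of PGC1a acetylation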

Activity change, negative = inhibition, inactive:
CC(=O)Nc1cc(C(=O)OCc2cccc([N+](=O)[O-])c2)ccc1C 36.4%
O=C(Nc1c(F)cccc1F)c1ccc(-n2cncn2)nc1 41.6%
CC(C)(C)c1ccc(C(=O)Nc2ccc(C(=O)NCc3cccnc3)cc2)cc1 239% [at 10 µM]
Cc1ccc(C(=O)c2c[nH]c(C(=O)NCc3cccnc3)c2)cc1 247%
CCO[C@H]1OC(C(=O)N2CCCCCCC2)=C[C@@H](C2CCCCC2)[C@@H]1CCCO 74.3%
Cc1cc(=O)oc2cc(OCC(=O)OCC(=O)Nc3ccccc3F)ccc12 32%
C[C@@H]1CN([C@H](C)CO)C(=O)c2c(c3ccccc3n2C)-c2ccccc2CO[C@@H]1CN(C)C(=O)c1ccccc1 176% [at 21 µM]
C[C@@H]1CN([C@@H](C)CO)C(=O)c2c(c3ccccc3n2C)-c2ccccc2CO[C@@H]1CN(C)C(=O)c1ccccc1 239%
CC(C)c1ccc(NC(=O)c2ccc3c(c2)CCN3S(C)(=O)=O)cc1 64.3%
COc1ccc(C#Cc2cnc3c(c2)C(=O)N([C@H](C)CO)C[C@H](C)[C@H](CN(C)S(=O)(=O)c2cccs2)O3)cc1OC 41.9%
COc1ccc(-c2cnc3c(c2)C(=O)N([C@H](C)CO)C[C@@H](C)[C@H](CN(C)C(=O)C2CCC2)O3)cc1 -4.7%
COc1ccc(NC(=O)N(C)C[C@H]2OCc3ccccc3-c3c(n(C)c4ccccc34)C(=O)N([C@@H](C)CO)C[C@H]2C)c(OC)c1 147% [at 21 µM]
COc1ccc(C#Cc2cnc3c(c2)C(=O)N([C@H](C)CO)C[C@H](C)[C@H](CN(C)S(=O)(=O)c2cccc(F)c2)O3)cc1OC 41.5%
O=C(Nc1ccc(-c2noc(-c3cccs3)n2)cc1)c1cccnc1 185%
CCOC(=S)SCC(=O)Nc1nc(C)c(C)s1 226% [at 10 µM]
CC(=O)n1cc([C@@H]2C=C(C(=O)Nc3ccccc3)O[C@H](OCc3ccc(CO)cc3)C2)c2ccccc21 69.2%
Cc1cc(C(=O)NNS(=O)(=O)c2ccccc2C(F)(F)F)nn1C(C)(C)C 455%
C[C@@H]1CN([C@@H](C)CO)C(=O)c2c(c3ccccc3n2C)-c2ccccc2CO[C@@H]1CN(C)C(=O)Nc1ccccc1C(F)(F)F 192% [at 21 µM]
COc1cccc(S(=O)(=O)N(C)C[C@@H]2Oc3cc(C4=CCCC4)ccc3S(=O)(=O)N([C@H](C)CO)C[C@@H]2C)c1 55.1%
O=C(NC(Nc1cc(C(F)(F)F)ccc1Cl)C(=O)c1ccccc1)c1ccccc1 (stereo not drawn) 45.2%
CCN(CC)CCNC(=O)c1ccc2c(c1NCCO)C(=O)c1ccccc1C2=O 38.6%
CCCCn1c(CN(Cc2ccccc2)Cc2ccccc2)nc2c1c(=O)n(C)c(=O)n2C 89.1%
CN1Cc2c(N3CCOCC3)nc3sc(C(=O)c4ccc(Br)cc4)c(N)c3c2CC1(C)C 79.9% [at 10 µM]
O=C(c1ccccc1)C(O)(Cc1ccccc1)c1ccccc1 (stereo not drawn) 110%
COc1ccc(S(=O)(=O)N2CCOCC2)cc1NC(=O)CCNC(=O)c1ccc([N+](=O)[O-])cc1 273%
CC1CCN(S(=O)(=O)c2ccc(NC(=O)c3ccccc3F)cc2)CC1 40.4%
CCOC(=O)C1=CC[C@@H](c2ccc(OC)cc2)N(S(=O)(=O)c2ccc(C)cc2)[C@H]1CC 101%
CN(C(=O)C1CC1)C1CCS(=O)(=O)C1 (stereo not drawn) 46.2%
CCOc1ccccc1NC(=O)CSc1cn[nH]n1 52.7%
O=S1(=O)CCOC[C@H](CC2CCCCC2)N1Cc1ccc(F)cc1 51.9%
COc1ccc([C@H]2/C=C\CN(S(=O)(=O)/C=C/c3ccccc3)[C@@H](C)C(=O)N2Cc2ccc(F)cc2)cc1 129%
Cc1ccc(CN(CC(O)COc2cccc3[nH]cc(C)c23)C(C)(C)C)cc1 (stereo not drawn) 79.6%
C#CCN1[C@H](/C=C/C2CC2)[C@H](Cc2ccccc2)OC(=O)[C@@H]1[C@@H]1N[C@@H](C(=O)OC)C(C)(C)S1 -3.54%
CCCN(CCC)CCNC(=O)c1cc2c(=O)n(CC)c3ccccc3c2s1 37.5%
COc1ccc(S(=O)(=O)N2CCOCC2)cc1NC(=O)CCNC(=O)c1ccc(Cl)cc1 218%
C[C@H](CO)N1C[C@H](C)[C@H](CN(C)Cc2ccc(C(=O)O)cc2)Oc2ncc(-c3ccccc3)cc2C1=O 50.4%
COc1ccc(S(=O)(=O)N(C)C[C@H]2Oc3cc(C4=CCCC4)ccc3S(=O)(=O)N([C@H](C)CO)C[C@@H]2C)cc1 13.2%
CC(C)C#Cc1cnc2c(c1)C(=O)N([C@@H](C)CO)C[C@@H](C)[C@@H](CN(C)C(=O)c1ccccn1)O2 34.9%
Cc1ccccc1-c1ccc2c(c1)O[C@H](CN(C)Cc1ccncc1)[C@@H](C)CN([C@@H](C)CO)S2(=O)=O 60.3%
C[C@H]1CN([C@@H](C)CO)C(=O)c2cc(/C=C/c3ccccc3)cnc2O[C@H]1CN(C)C(=O)CN(C)C 48.2%
C[C@@H]1CN([C@@H](C)CO)C(=O)c2cc(C#CC3CCCC3)cnc2O[C@H]1CN(C)C(=O)Nc1ccccc1 18.7%
COc1ccc(C)cc1NS(=O)(=O)c1ccc(NC(=O)CN(c2cc([N+](=O)[O-])ccc2C)S(C)(=O)=O)cc1 277%
CCOC(=O)CCc1c(C)c2ccc(O)cc2oc1=O 40.2%
OCc1ccc2c(c1)c(-c1ccc3c(c1)OCCO3)c(-c1ccccc1)n2-c1ccccc1 227%
CCCCCOC(=O)Cc1c(O)c2ccccc2n(C)c1=O 34.1%
CC(OC(=O)C1CCCC1)C(=O)Nc1ccc(C(N)=O)cc1 (stereo not drawn) 42%
CCCCN(CC)CCCNC(=O)c1cc2c(=O)n(CC)c3ccccc3c2s1 77.5%
C[C@H](CO)N1C[C@H](C)[C@@H](CN(C)Cc2ccc3c(c2)OCO3)Oc2cc(Br)ccc2S1(=O)=O 41%
CC(C)CC#Cc1ccc2c(c1)O[C@H](CN(C)Cc1ccccc1)[C@H](C)CN([C@@H](C)CO)S2(=O)=O 19.1%
C[C@@H]1CN([C@@H](C)CO)C(=O)c2cc(/C=C/c3ccccc3)cnc2O[C@@H]1CN(C)Cc1cccnc1 34% [at 21 µM]
C[C@@H]1CN([C@@H](C)CO)C(=O)CCCn2nncc2CO[C@H]1CN(C)CC1CCCCC1 29.3%
COc1ccccc1/C=C1\SC(=S)N(CCC(=O)NCCCn2ccnc2)C1=O 55.3% [at 5 µM]
COc1cccc(NC(=O)N(C)C[C@H]2OCc3ccccc3-c3c(n(C)c4ccccc34)C(=O)N([C@@H](C)CO)C[C@@H]2C)c1 40%
